High-throughput results: PubChem BioAssay, National Center for Advancing Translational Sciences (NCATS)
This is a sample that favours compounds with a hit; in the whole collection about 7.3% have one here.
Tau FP inhib: qHTS for Inhibitors of Tau Fibril Formation, Fluorescence Polarization; Microtubule-associated protein tau (Homo sapiens), P10636; K18 P301L tau heparin fibrillization, Alexa594 FP, 6 h; Potency, µM (highest dose often 57.7 µM), without a hit: top-dose activity, negative = inhibition, most hits filed as inhibitors; actives 0.39% (n = 280,000); AID 1468, 2008; also: nearly all actives have a fitted effect of over 55% in size
Target sequence (P10636 561-689 P618L limits assumed): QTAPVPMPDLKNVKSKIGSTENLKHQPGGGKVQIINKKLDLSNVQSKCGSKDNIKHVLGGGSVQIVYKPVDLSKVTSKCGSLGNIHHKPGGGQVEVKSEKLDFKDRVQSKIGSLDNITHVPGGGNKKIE
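Steps: dispense K18 P301L tau (15 uM plus 0.24 uM Alexa 594 tracer, final) in pH 7 sodium acetate; add compound; add heparin (20 uM final); incubate 6 hr, 37 C; add ThT (30 uM final); after 1 hr ambient, read FP.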
Gal4-VP16 FLuc: VP16 counterscreen qHTS for inhibitors of ROR gamma transcriptional activity; Potency, µM (doses to about 53.6 µM), for inactives: top-dose activity, negative = inhibition, actives largely listed as inhibitors; Drosophila S2 Gal4-VP16 UAS-luciferase, luminescence, 20 h; actives 3.5% (n = 310,000);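 also: Gal4-VP16 expression switched on by copper sulfate through the metallothionein promoter; nearly all actives have a fitted effect of over 50% in size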
Tau fluor cs: Counterscreen qHTS for Inhibitors of Tau Fibril Formation, Fluorescence Polarization | tau K18 P301L Alexa594 fluorescence, heparin fibrillization | Potency, µM (titrated, usually from 57.7 µM), inactives show at the highest dose activity change, negative = decrease | actives 0.93% (n = 280,000) | AID 1463, 2008; also: nearly all actives have a fitted effect of over 55% in size
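Human tau K18 P301L (15 uM unlabeled, 0.24 uM Alexa 594-labeled) in 100 mM sodium acetate pH 7 with 20 uM heparin, 6 hr at 37 C. ThT 30 uM added, 1 hr ambient; Alexa 594 FP and total fluorescence read at 555/632 nm.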
RORgamma inh: qHTS for inhibitors of ROR gamma transcriptional activity; Drosophila S2 Gal4-RORgamma UAS-luciferase reporter, 20 h; Nuclear receptor ROR-gamma (Mus musculus), P51450; Potency, µM (doses to about 53.6 µM), without a hit: top-dose activity change, negative = inhibition, actives largely listed as inhibitors; AID 2551, 2010; actives 5.4% (n = 310,000); also: nearly all actives have a fitted effect of over 60% in size
Target sequence (P51450 whole entry, looked up, the tested form may be a part): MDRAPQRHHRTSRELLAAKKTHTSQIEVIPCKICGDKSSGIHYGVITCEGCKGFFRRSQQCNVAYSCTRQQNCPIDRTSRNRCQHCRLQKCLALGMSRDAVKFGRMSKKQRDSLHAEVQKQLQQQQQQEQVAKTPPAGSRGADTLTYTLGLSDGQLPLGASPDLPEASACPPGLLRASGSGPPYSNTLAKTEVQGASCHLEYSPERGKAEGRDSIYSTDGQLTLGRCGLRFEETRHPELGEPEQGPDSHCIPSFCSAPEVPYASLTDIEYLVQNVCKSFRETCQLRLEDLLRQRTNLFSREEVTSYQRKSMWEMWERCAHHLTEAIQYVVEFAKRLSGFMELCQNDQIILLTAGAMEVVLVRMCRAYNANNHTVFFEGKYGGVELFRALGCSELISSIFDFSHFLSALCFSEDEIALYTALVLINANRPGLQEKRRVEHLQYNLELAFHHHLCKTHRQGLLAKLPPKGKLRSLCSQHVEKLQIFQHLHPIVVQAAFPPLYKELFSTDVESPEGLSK
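Read-out: Photinus luciferase luminescence; inhibitors lower reporter signal. Insect Schneider cells with Gal4-ROR gamma fusion under metallothionein promoter, UAS reporter; 700 uM final copper sulfate induction, 20 hr, ambient temperature.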
Tau ThT inhib: qHTS for Inhibitors of Tau Fibril Formation, Thioflavin T Binding | Microtubule-associated protein tau (Homo sapiens), P10636 | recombinant tau K18 P301L (four-repeat tau fragment), heparin-induced fibrillization, ThT fluorescence | Potency, µM (highest dose often 57.4 µM), without a hit: top-dose activity, negative = inhibition, usual class: inhibitors | actives 2.1% (n = 270,000) | AID 1460, 2008; also: nearly all actives have a fitted effect of over 55% in size
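Heparin-induced (20 uM) aggregation of recombinant human K18 P301L tau, 15 uM unlabeled with 0.24 uM labeled, pH 7 acetate buffer, 6 hr at 37 C with compound. Fibrils quantified by 30 uM ThT fluorescence after 1 hr ambient incubation.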
The depositor's hits bear a star; ? = inconclusive; · = no result shown; ! = not confirmed by another sample; [ ] = another dose, or the depositor's remark. Calls follow the shape of the dose curve; as a rule, active = well fitted curve in the direction sought with a large enough effect; inconclusive = small, poorly fitted or top-dose-only effect, or another doubt; inactive = no such curve, though single readings can be large; an effect the other way counts as inactive or inconclusive. % is scaled to controls: 0 for no effect and ±100 for the full control effect; potency is read from the fitted curve at half-maximal effect.

SMILES | Tau FP inhib | Gal4-VP16 FLuc | Tau fluor cs | RORgamma inh | Tau ThT inhib
COC(=O)c1ccccc1S(=O)(=O)NNC(=O)Nc1ccccc1 | · | ? | · | 11µM* | ·
Cc1ccc(C(=O)NNC2=Nc3cccc4cccc2c34)cc1 | -9% | 1.4µM* | ? | 0.89µM* | ?
CC1=CSC2=NC(=O)/C(=C\c3cccn3-c3ccc([N+](=O)[O-])cc3)C(=N)N12 | 4% | 3.2µM* | 1% | ? | ?
N#Cc1ccc(CS(=O)(=O)c2nnnn2-c2ccccc2)cc1 | ? | -21% | -1% | ? | ?
COCOc1cc(OC)ccc1C(=O)/C=C\c1ccc2c(c1)OCO2 | 4%[11.6 µM] | ? | -7%[11.6 µM] | 13%[10 µM] | -15%[11.5 µM]
COc1cc(/C=N/Nc2ccccc2[N+](=O)[O-])cc(OC)c1O | 5% | 1% | 0% | 29% | 9%
O=c1cc(O)n(C2CCCCCC2)c(=O)[nH]1 | · | 17% | · | 8% | ·
S=c1[nH]c2ccccc2n2cccc12 | -2% | 5.6µM* | -18% | 0.89µM* | -17%
Cc1nn2c(=O)cc(COC(=O)COc3ccccc3C)nc2s1 | -12% | · | -2% | · | 0%
O=C(c1ccc(Cl)cc1)c1ccc(OCC(=O)N2CCOCC2)cc1 | 12% | 11µM* | 1% | ? | 2%
CC(C)(C)c1ccc(C(=O)Nc2sc3c(c2C(=O)O)CCC3)cc1 | -7% | ? | ? | -4% | 14µM*
NC(=S)NC(=O)c1ccccc1 | 0% | -1% | -11% | -25% | -10%
O=C(O)c1ccc(NS(=O)(=O)c2ccc3c(c2)C2C=CCC2C(c2ccccc2F)N3)cc1 (centres undefined) | ? | 0% | ? | 1% | 32µM*
CCOc1ccc(CCNC(=O)Cn2nnc(-c3ccc(OC)c(OC)c3)n2)cc1OCC | -19% | · | -20% | · | -7%
CCOc1ccc(NCC(=O)Nc2ccc(Cl)cc2C)cc1 | -4% | -5% | -21% | 23% | ?
COc1ccccc1N1CCN(C(=O)C(CCSC)NS(=O)(=O)c2ccc3c(c2)oc(=O)n3C)CC1 (centres undefined) | 6% | · | 6% | · | 4%
CN1c2ccccc2-c2nc3ccccc3n2C1c1ccccn1 (centres undefined) | 1% | ? | -11% | 4µM* | 2%
O=c1[nH]c(CN(CCO)CCO)nc2c1C1(CCCCC1)Cc1ccccc1-2 | 2% | -11% | 2% | ? | -4%
Cc1n[nH]c(C)c1N=Nc1ccc(Br)cc1 | -13% | 28% | -30% | -29% | 11µM*
O=C(NCc1cccs1)c1ccccc1 | 1% | -5% | -3% | -6% | 0%
COc1ccc(NC(=S)N/N=C2\CC(C)(C)Oc3ccc(O)cc32)cc1 | -4% | 5.6µM* | 28µM*[quencher] | 6.3µM* | ?
CCC(Oc1ccc(C)c(C)c1)C(=O)N1CCCN(C)CC1 (centres undefined) | · | -4% | · | -7% | ·
COc1ccc(/C=C/C(=O)NC(=S)NNC(=O)c2c(-c3ccccc3)noc2C)cc1 | -5% | 5µM* | -16% | 3.2µM* | -14%
COc1ccc2nc(-c3ccco3)c(-c3ccco3)nc2c1 | ? | -29% | 7.9µM*[quencher] | ? | 4.5µM*
COc1ccc(/C=N/NC(=O)c2cccnc2)cc1CSc1ccccn1 | -7% | 7% | -18% | -4% | -5%
SMILES | Tau FP inhib | Gal4-VP16 FLuc | Tau fluor cs | RORgamma inh | Tau ThT inhib
O=C(N/N=C/c1ccccc1O)c1cccc(C(F)(F)F)c1 | 5% | 2µM* | -21% | 1µM* | -3%
CCOC(=O)c1c(-c2ccccc2)csc1NC(=O)CCN1C(=O)c2ccccc2C1=O | 8% | -5% | 2% | 25% | 2%
COC(=O)CCCC1=CC2=CC(=O)C(C)(OC(=O)CCc3ccccc3)C(=O)C2=CO1 (centres undefined) | ? | -7% | ? | -14% | 25µM*!
COc1cc(N=C2C(=O)N3c4c(cccc42)C(C)=CC3(C)C)cc(OC)c1 | -4% | 1% | -17% | -25% | ?
CCc1ccc(Cc2cnc(NC(=O)C3=NCCN3)s2)cc1 | 3% | ? | -17% | 7.1µM* | -14%
COc1ccc(NS(=O)(=O)c2cc3[nH]c(=O)c(=O)[nH]c3cc2C)cc1OC | 2% | · | -6% | · | -14%
N#Cc1cnc(SCCc2ccccc2)nc1N | 2% | · | -3% | 8%[0.365 µM] | -1%
Cc1cccc(NS(=O)(=O)c2ccc3[nH]c4c(c3c2)CCCCCC4)c1 | 7% | · | 11µM*[quencher] | · | 0%
O=C(CSc1nc2ccccc2s1)NNC(=O)Nc1ccc(Cl)c(Cl)c1 | 20µM* | 27%[0.365 µM] | ? | ? | -17%
CC1CCCCN1S(=O)(=O)c1ccc(C(=O)Nc2nnc(-c3ccco3)o2)cc1 (centres undefined) | · | 0.63µM* | · | 0.71µM* | ·
O=C(CCNC(=O)c1ccccc1Cl)Nc1cc(C(F)(F)F)ccc1Cl | 5% | -1% | 8% | 22% | 5%
Cc1ccc(S(=O)(=O)Oc2ccc(C)cc2/C=N/N=C2\NC(=O)C(C)S2)cc1 (centres undefined) | -1% | 10µM* | -26% | 13µM* | -13%
O=C(NC(=S)Nc1cc(C(F)(F)F)ccc1Cl)c1ccccc1 | -5% | ? | -6% | 2.5µM* | -4%
CCc1ccc(-c2nc(CN3CCCC(C(=O)N4CCN(c5cc(Cl)ccc5C)CC4)C3)c(C)o2)cc1 (centres undefined) | -12% | · | -22% | · | ?
N#C/C(=C/c1ccc(N2CCCC2)c([N+](=O)[O-])c1)c1nc2ccccc2[nH]1 | -13% | -14% | ? | 32% | 2.5µM*
CS(=O)(=O)c1ncc(Cl)c(C(=O)Nc2ccc(OC(F)F)cc2)n1 | · | 1.3µM* | · | 3.5µM* | ·
Cc1ccc(-n2c(-c3ccco3)n[nH]c2=S)cc1 | -7% | ? | -9% | 11µM* | -6%
CCNC(=O)CSc1nnc(CN2CCCCCC2=O)n1-c1ccccn1 | 0% | -4% | -2% | 20% | -2%
CC(C)[C@@H](CC(=O)N[C@@H]1CCNC[C@H]1C(=O)N[C@H](CC(=O)N[C@@H](CCC(=O)O)CC(=O)O)Cc1c[nH]c2ccccc12)NC(=O)C[C@H](Cc1c[nH]c2ccccc12)NC(=O)[C@@H]1CCCC[C@H]1N | -3% | -1% | -5% | -10% | -7%
Cc1cc(=O)[nH]c(N/N=C/c2ccccc2Cl)n1 | · | 16% | · | -5% | ·
COc1ccc(C(=O)/C(=C/O)N=Nc2ccc(F)cc2)cc1 | -9% | ? | -29% | ? | 28µM*
Cc1nn(CC(=O)NNC(=O)c2ccccc2F)c([N+](=O)[O-])c1Br | -2% | 12% | -8% | -28% | -5%
OCC1OC(c2ccccc2)C=CC1Oc1cc(Cl)cc(Cl)c1 (centres undefined) | 1%[11.6 µM] | 0%[10 µM] | -20%[11.6 µM] | 13%[10 µM] | -15%[11.5 µM]
CC(C)c1ccc(-c2noc(SCC(=O)N3CCCCC3)n2)cc1 | -9% | · | -21% | · | ?
CCOC(=O)c1cc(NC(=O)N(C)C2CCCCC2)c(C)nc1C | · | 2% | · | 22% | ·
CCOC(=O)c1cnc(-n2nc(C)cc2C)nc1NCc1ccc2c(c1)OCO2 | -4% | 3.2µM* | -7% | 3.5µM* | ?
CC(=O)Nc1ccc(Nc2cc(C)nc3c(-c4ccccc4)cnn23)cc1 | 14% | 7.9µM* | 16µM*[quencher] | 13µM* | ?
